These results are taken from PubChem BioAssay (NCI).

Among the test systems are NCI-H23 lung; NCI-H226 lung; NCI-H322M lung; HOP-62 NSCLC; NCI-H460 lung; HOP-92 NSCLC; NCI-H522 lung; A549/ATCC NSCLC; 786-0 renal; COLO 205 colon; DU-145 prostate; K-562 leukemia; MALME-3M melanoma; MDA-MB-231 breast; RXF 393 renal; SF-268 CNS; SF-295 CNS; SF-539 CNS; UACC-257 melanoma; M14 melanoma.
Holding throughout (assay): NCI-60 one-dose screen, 48 h (100 = growth as untreated, 0 = no growth, -100 = all killed)
Holding throughout (settings): 10 µM unless noted

Compounds without any hit were thinned out: in the full panel of roughly 83,000, 20% have a hit.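 Growth was measured after 48 h exposure to one concentration of compound in 96-well plates. Values under 10 count as active.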 Unmarked numbers belong to inactive results. Activity calls are given as the source filed them.

Turning to `CCN(CC)CCNC(=O)c1ccc(-c2nc3ccc4[nH]ncc4c3c3c2CCCC3)cc1`, the growth is 65.3% with NCI-H23 lung; 64.7% with NCI-H226 lung; 55.8% in the test on NCI-H322M lung; 57.3% in the test on HOP-62 NSCLC; 60.5% in the test with NCI-H460 lung; 73% in the test with HOP-92 NSCLC. The growth in the test on NCI-H522 lung was 50.6%; with A549/ATCC NSCLC, 56.1%; in the test on 786-0 renal it was 50.6%; with COLO 205 colon it was 63.6%; in the test with DU-145 prostate, 53.5%; in the test on K-562 leukemia, 30%. For the same compound, the growth in the test on MALME-3M melanoma was 79.1%; in the test on MDA-MB-231 breast, 59.6%; with RXF 393 renal, 36.4%; in the test with SF-268 CNS it was 58.6%; in the test with SF-295 CNS it was 80.2%; in the test with SF-539 CNS, 61.2%. Also, the growth in the test with UACC-257 melanoma is 96.7%; with M14 melanoma, 52.9%.
For the compound `Clc1ccc(-c2cn3ccsc3n2)c(Cl)c1Cl`, the growth in the test with NCI-H23 lung is 89.8%; with NCI-H226 lung it was 84.6%; in the test on NCI-H322M lung, 118%; in the test on HOP-62 NSCLC it was 84.9%; in the test with NCI-H460 lung, 105%; with HOP-92 NSCLC, 58.8%. In addition, the growth was 81.3% with NCI-H522 lung; 97.5% in the test with A549/ATCC NSCLC; 103% in the test on 786-0 renal; 94.9% in the test on COLO 205 colon; 76.2% with DU-145 prostate; 73.1% in the test on K-562 leukemia. Further, the growth was 117% with MALME-3M melanoma; 76.1% with MDA-MB-231 breast; 95.2% in the test on RXF 393 renal; 102% in the test with SF-268 CNS; 91.8% in the test on SF-295 CNS; 88% in the test with SF-539 CNS. Moreover, the growth is 87.7% in the test on UACC-257 melanoma and 98.7% in the test on M14 melanoma.
In the case of `CCc1cccc(Sc2cc(C(=O)N3Cc4ccc(OCCN(C)C)cc4C3)ccc2O)c1`, the growth in the test with NCI-H23 lung is 41.2%; in the test with NCI-H226 lung, 89.3%; in the test on NCI-H322M lung, 62.9%; in the test with HOP-62 NSCLC, 71.5%; with NCI-H460 lung it was 38.9%; with HOP-92 NSCLC, 57.1%. Also, the growth in the test with NCI-H522 lung is 66.8%; in the test on A549/ATCC NSCLC it was 43.1%; with 786-0 renal it was 70.6%; with COLO 205 colon, 109%; in the test with DU-145 prostate it was 38.9%; in the test with K-562 leukemia, 22%. Besides, the growth is 57.3% in the test with MALME-3M melanoma; 80% in the test with MDA-MB-231 breast; 72.2% with RXF 393 renal; 63.8% in the test on SF-268 CNS; 78.4% in the test with SF-295 CNS; 89% in the test with SF-539 CNS. For the same compound, the growth in the test on UACC-257 melanoma was 63.3%; in the test on M14 melanoma, 78.1%.
Consider `O=C1/C(=C/c2cccc([N+](=O)[O-])c2)COc2ccc(O)cc21`, for which the growth with NCI-H23 lung was 89.3%; with NCI-H226 lung it was 111%; with NCI-H322M lung, 89.8%; in the test on HOP-62 NSCLC, 88.2%; in the test with NCI-H460 lung, 92.4%; in the test with HOP-92 NSCLC, 110%. Moreover, the growth with NCI-H522 lung is 8.12% (active); in the test on A549/ATCC NSCLC, 89.2%; with 786-0 renal, 14.7%; in the test with COLO 205 colon, 64.6%; in the test with DU-145 prostate it was 81.8%; in the test with K-562 leukemia, 13.4%. The growth is 76.6% in the test on MALME-3M melanoma; 47.9% in the test with MDA-MB-231 breast; 107% in the test on RXF 393 renal; 85.9% in the test with SF-268 CNS; 95.5% in the test on SF-295 CNS; 70.6% in the test on SF-539 CNS. Further, the growth is 97% with UACC-257 melanoma and 55% with M14 melanoma.
As for `CC1COCC(C)N1C1=C(Cl)C(=O)c2ccccc2C1=O` (stereo not given), the growth with NCI-H23 lung was 63%; in the test on NCI-H226 lung it was 97.3%; with NCI-H322M lung, 94%; with HOP-62 NSCLC it was 99.2%; with NCI-H460 lung, 104%; with HOP-92 NSCLC, 53.4%. Besides, the growth is 36.3% in the test on NCI-H522 lung; 97.1% with A549/ATCC NSCLC; 102% in the test with 786-0 renal; 104% in the test with COLO 205 colon; 97.9% in the test with DU-145 prostate; 0.947% (active) in the test with K-562 leukemia. For the same compound, the growth in the test with MALME-3M melanoma is 75.3%; in the test with MDA-MB-231 breast, 67.4%; in the test with RXF 393 renal, 61.3%; in the test with SF-268 CNS it was 90.8%; in the test with SF-295 CNS, 102%; with SF-539 CNS, 104%. In addition, the growth in the test with UACC-257 melanoma is 37.1%; in the test with M14 melanoma, 80.6%.
For the compound `O=C(Nc1ccc(F)cc1)Nc1ccccc1CNc1nc(Nc2ccc(OCCN3CCCC3)cc2)ncc1Cl`, the growth in the test with NCI-H23 lung is 60.8%; in the test with NCI-H226 lung it was 99.1%; in the test with NCI-H322M lung, 89.1%; in the test on HOP-62 NSCLC it was 51.3%; in the test on NCI-H460 lung it was 9.85% (active); in the test on HOP-92 NSCLC, 52.2%. The growth was 37% in the test with NCI-H522 lung; 38.2% in the test with A549/ATCC NSCLC; -16.3% (active) with 786-0 renal; 0.109% (active) with COLO 205 colon; 47% in the test with DU-145 prostate; 2.99% (active) with K-562 leukemia. Moreover, the growth in the test with MALME-3M melanoma was -29.3% (active); with MDA-MB-231 breast it was -30.9% (active); with RXF 393 renal it was -50% (active); with SF-268 CNS, 56.5%; in the test on SF-295 CNS, 82.3%; in the test on SF-539 CNS, -74.7% (active). Moreover, the growth was 5.96% (active) with UACC-257 melanoma and -39.2% (active) in the test with M14 melanoma.
For `COc1ccc(C(c2cc(OC)c(OC)c(OC)c2)N2CCN(Cc3ccccc3)CC2)cc1` (stereo not given), the growth with NCI-H23 lung was 88.5%; with NCI-H226 lung it was 85.4%; in the test with NCI-H322M lung, 65.1%; in the test on HOP-62 NSCLC, 69.7%; with NCI-H460 lung, 74.4%; with HOP-92 NSCLC it was 70.6%. The growth in the test with NCI-H522 lung is 52.4%; in the test with A549/ATCC NSCLC, 78.4%; in the test with 786-0 renal, 82.6%; with COLO 205 colon, 61.8%; in the test with DU-145 prostate it was 102%; in the test with K-562 leukemia, 26.4%. The growth in the test with MALME-3M melanoma is 74.8%; with MDA-MB-231 breast, 71%; with RXF 393 renal, 72.3%; with SF-268 CNS it was 86.4%; with SF-295 CNS it was 68.7%; with SF-539 CNS, 81.2%. The growth is 84.2% with UACC-257 melanoma and 52.8% in the test on M14 melanoma.
As for `Nc1ncnc2c1c(-c1ccc(Oc3ccccc3)cc1)nn2CC1SSCC1O` (stereo not given), the growth is 49% in the test with NCI-H23 lung; 23.4% with NCI-H226 lung; 34.8% in the test on NCI-H322M lung; 56.9% in the test on HOP-62 NSCLC; 28% in the test with NCI-H460 lung; 6.06% (active) in the test on HOP-92 NSCLC. Besides, the growth in the test with NCI-H522 lung is 37.8%; with A549/ATCC NSCLC, 42.3%; in the test on 786-0 renal it was 63.8%; in the test on COLO 205 colon, 35.2%; with DU-145 prostate it was 49%; with K-562 leukemia, 11.2%. The growth is -34.8% (active) with MALME-3M melanoma; 47% in the test on MDA-MB-231 breast; 17.7% with RXF 393 renal; 48.8% in the test on SF-268 CNS; 73% in the test on SF-295 CNS; 41.2% in the test on SF-539 CNS. Moreover, the growth in the test on UACC-257 melanoma was 46.6%; in the test on M14 melanoma, -73.5% (active).
